Data on 30 molecules can be found in PubChem BioAssay (NCATS).

Structures are written as SMILES. Records with an inconclusive call do not appear. For some assays here: Measured potencies and affinities stand elsewhere. Calls of active or inactive are those of the source.

As a reminder, the AC50 is the midpoint of the concentration-response curve, whichever way the signal moves.

The conditions of test [1]: Ebola virus entry assay, green channel fluorescence.
The conditions of test [2]: Ebola virus entry assay, reporter ratio channel.
The conditions of test [3]: Ebola virus entry assay, blue channel (ratio component).
Test [4] can be described thus: qHTS assay for measurement of the activity of small molecule inhibitors on Zika virus induced Caspase-3 activity in human astrocytoma cells (AID 1224859; active = well fitted curve in the direction sought with a large enough effect; an effect the other way counts as inactive or inconclusive;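 also: plate controls were ZIKV-infected untreated cells for no effect and uninfected cells for full effect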). Particulars: SNB-19 ZIKV-induced caspase-3/7, luminescence, 6 h; series mostly up to 45.7 µM. In short, it runs like this: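 Compound added 1 h pre-infection; ZIKV 2 FFU/cell on SNB-19 cells, 6 h, 37 C/5% CO2. Caspase-Glo 3/7 luminescence; values as % inhibition of ZIKV-induced caspase activity.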
(In general: In qHTS, concentration-response curves come from the screen itself.)

Test [5] in a line: qHTS assay to identify small molecule inhibitors of chordoma cells - UCH-2 (AID 1259356; active = well fitted curve in the direction sought with a large enough effect; an effect the other way counts as inactive or inconclusive; also: % is scaled to controls: 0 for no effect and ±100 for the full control effect). As to conditions: UCH-2 chordoma viability, CellTiter-Glo ATP luminescence, 48 h; series mostly up to 46.1 µM.
The conditions of test [6]: Ebola virus entry cell assay, ratio channel.
A short description of test [7]: qHTS assay for measurement of the activity of small molecule inhibitors on Zika virus induced Caspase-3 activity in human iPSC derived neural progenitor cells (hNPCs) (AID 1224857; active = well fitted curve in the direction sought with a large enough effect; an effect the other way counts as inactive or inconclusive; also: % of control where 0% means no effect; nearly all actives have a fitted effect of over 65% in size). As to conditions: hNPCs ZIKV-induced caspase-3/7, Caspase-Glo luminescence, 6 h; series mostly up to 45.7 µM. The essentials:
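Values are percent inhibition of virus-induced caspase-3/7 signal, scaled between uninfected cells and ZIKV-infected cells. Infection used 2 FFU/cell for 6 h after 1 h compound exposure.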

Test [8] is described as follows: qHTS assay to identify small molecule inhibitors of chordoma cells - UCH-1 (AID 1259355; active = well fitted curve in the direction sought with a large enough effect; an effect the other way counts as inactive or inconclusive; also: % is scaled to controls: 0 for no effect and ±100 for the full control effect; nearly all actives have a fitted effect of over 55% in size). Particulars: UCH-1 chordoma viability, CellTiter-Glo, 48 h, combination; series mostly up to 46.1 µM. In short, it runs like this:
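Seed 800 cells per well; incubate overnight at 37 C, 5% CO2. Add test compounds (15 concentrations), then the auranofin–topoisomerase-agent combination. Incubate 48hr, add CellTiter-Glo, wait 30min, read luminescence.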

The nature of test [9]: Immunotoxin (HA22) sensitization/mitigation study. Vehicle arm (PBS) (AID 1159510). Also: potency is read from the fitted curve at half-maximal effect. As to conditions: cancer cells viability with PBS vehicle (HA22 study); series mostly up to 46.1 µM.
The nature of test [10]: High-throughput drug toxicity screening in the BPDCN cell line Gen2.2 (AID 1224824).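 Also: cells exposed to compounds for 48 h before reading.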 As to conditions: Gen2.2 BPDCN cells; at 45.8 µM (top of the series). In short, it runs like this: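 CellTiter-Glo luminescence read after 48 h compound exposure at 37 C defines viability; percent activity set with DMSO as 100% and bortezomib (9.2 uM final) as 0%. 500 exponentially growing cells per well, RPMI plus 10% FBS.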

Test [11] in a line: qHTS Screen of the MIPE 4.0 Collection Against Ewings Sarcoma (TC71) (AID 1259253; active = well fitted curve in the direction sought with a large enough effect; an effect the other way counts as inactive or inconclusive; also: nearly all actives have a fitted effect of over 40% in size; also: potency is read from the fitted curve at half-maximal effect). As to conditions: TC71 Ewing sarcoma viability, CellTiter-Glo, 48 h; series mostly up to 45.8 µM. In short, it runs like this:
(§1)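 Cells plated in serum-containing RPMI (5% FBS) and treated with compound dilutions for 48 h. Readout luminescent viability; normalization relied on vehicle (no inhibition) and media-only columns (full inhibition).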

The nature of test [12]: qHTS Screen of the MIPE 4.0 Collection Against Ewings Sarcoma (EW8) (AID 1259255; active = well fitted curve in the direction sought with a large enough effect; an effect the other way counts as inactive or inconclusive; also: nearly all actives have a fitted effect of over 35% in size; also: potency is read from the fitted curve at half-maximal effect;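 as to viability: 100% = DMSO-treated cells and 0% = medium-only wells without cells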). As to conditions: EW8 Ewing sarcoma viability, CellTiter-Glo, 48 h; series mostly up to 45.8 µM. The essentials:
as §1

Test [13] is described as follows: Identifying Small Molecule Inhibitors of Pancreatic Cancer Stem Cells (SN12C, Adherent) (AID 1259358; active = well fitted curve in the direction sought with a large enough effect; an effect the other way counts as inactive or inconclusive;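 also: cell survival measured after 48 h of compound exposure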). As to conditions: viability/growth inhibition; series mostly up to 46.1 µM. In short, it runs like this: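 Pre-formed 14-day tumor spheroids or adherent cells dosed and incubated 48 h, 37C, 5% CO2. Viability assessed by CellTiter-Glo.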
A short description of test [14]: Identifying Small Molecule Inhibitors of Pancreatic Cancer Stem Cells (SN12C, Spheroid) (AID 1259360; active = well fitted curve in the direction sought with a large enough effect; an effect the other way counts as inactive or inconclusive;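 also: 100% = DMSO-treated cells and 0% = wells without cells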). Particulars: Potency: SN12C spheroid viability; series mostly up to 46.1 µM. In short, it runs like this:
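After a 4 h attachment period, compounds were pinned into wells and cultures held 48 h under standard incubator conditions. Viability was then measured as CellTiter-Glo luminescence following 10 min at room temperature.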

The conditions of test [15]: Ebola virus entry assay, blue channel fluorescence.
For test [16] the following is noted: Ebola virus entry reporter assay, green channel fluorescence.
Test [17] in a line: Immunotoxin (SS1P) sensitization/mitigation study. Vehicle arm (DMEM) (AID 1159513). Also: potency is read from the fitted curve at half-maximal effect. Particulars: cell viability with vehicle (DMEM); series mostly up to 46.1 µM.
Where [18] appears, read: AC50: Channel type: primary unless noted, outcome: Channel type: primary unless noted.

As for `CCCN1CCC[C@@H]2Cc3[nH]ncc3C[C@H]21`, the molecule was called inactive in [1], in [2] (setting [18]), in test [3] and in [4]. Moreover, the Potency result in test [5] was “inactive”.

Consider `Clc1ccc(C(c2ccccc2Cl)C(Cl)Cl)cc1` (stereo unspecified), for which the outcome in test [1] and in [6] was inactive. For the same molecule, the AC50 in test [2] (setting [18]) was 22.4 µM (active).

In the case of `c1ccc(C2CC2)c(OCC2=NCCN2)c1`, the call in test [1] and in test [4] was inactive. The AC50 in [2] (setting [18]) is 39.8 µM (active). The Potency entry in [7], in test [8] and in test [5] was “inactive” each time.

With `CN1CCC[C@@H]1Cc1c[nH]c2ccc(CCS(=O)(=O)c3ccccc3)cc12`, the molecule was classed as inactive in test [1] and in test [6]. The AC50 in test [2] (setting [18]) is 25.1 µM (active).

With `O=c1c(O)c(-c2ccc(O)c(O)c2)oc2cc(O)cc(O)c12`, the result in test [1] and in test [3] was inactive.

For `Oc1cccc2cccnc12`, the molecule was called inactive in [1], in test [2] (setting [18]) and in test [4]. Further, the Potency entry in test [8] and in test [5] was “inactive” in each case.

As for `O=C(c1ccc(OCCN2CCCCC2)cc1)c1c(-c2ccc(O)cc2)sc2cc(O)ccc12`, in test [1], the outcome was inactive. In test [6], the AC50 was 5.01 µM (active).

Turning to `Cn1cc(C2=C(c3cn(C4CCN(Cc5ccccn5)CC4)c4ccccc34)C(=O)NC2=O)c2ccccc21`, the outcome in test [1], in test [2] (setting [18]) and in [4] was inactive. In addition, the Potency is 4.18 µM (active) in test [9], 6.62 µM (active) in [11] and 10.5 µM (active) in [12]. The cell viability, % of control (lower = more cytotoxic) in [10] came to 265%. Besides, the Potency result in [7], in [13] and in test [14] was “inactive” each time.

Turning to `FC(F)(F)c1cccc(C2=CCN(CCc3ccc4ccccc4c3)CC2)c1`, the outcome in test [1], in test [2] (setting [18]), in test [3] and in [4] was inactive. Further, the Potency result in test [8] and in [5] was “inactive” throughout.

Turning to `COC1=CC(=O)C[C@@H](C)[C@]12Oc1c(Cl)c(OC)cc(OC)c1C2=O`, the outcome in test [15], in test [2] (Channel type: confirmation), in test [2] (Channel type: primary), in test [16] and in test [6] was inactive.

As for `CN(C)CCOC(C)(c1ccccc1)c1ccccn1` (stereo unspecified), the call in test [1] and in test [6] was inactive. The AC50 in test [2] (setting [18]) is 14.1 µM (active).

Take `NCCc1cc(O)c(O)cc1O`: the result in [1] and in test [4] was inactive. Also, the AC50 in [2] (setting [18]) is 39.8 µM (active). The Potency result in [7], in test [8] and in [5] was “inactive” throughout.

On to `CC(=O)Nc1cc([As](=O)(O)O)ccc1O`, for which the call in test [1], in test [2] (setting [18]), in test [3] and in [4] was inactive. Besides, the Potency result in test [8] and in test [5] was “inactive” throughout.

For `CC[C@@H](CO)NC(=O)[C@@H]1C=C2c3cccc4[nH]cc(c34)C[C@H]2N(C)C1`, the molecule was called inactive in test [1] and in test [4]. Also, in test [2] (setting [18]), the AC50 was 10 µM (active). Moreover, the Potency result in test [7], in test [8] and in [5] was “inactive” throughout.

For `CCOC(=O)C1(c2ccccc2)CCN(CCC(C#N)(c2ccccc2)c2ccccc2)CC1`, the molecule was called inactive in [1], in [16] and in test [4]. In addition, the AC50 is 10 µM (active) in test [2] (setting [18]) and 14.1 µM (active) in test [6]. The Potency entry in test [7], in test [8] and in [5] was “inactive” in each case.

Turning to `CN(C)CC[C@@H](c1ccc(Br)cc1)c1ccccn1`, the molecule was classed as inactive in test [1] and in [6]. The AC50 in [2] (setting [18]) is 39.8 µM (active).

For the molecule `NP(N)(=O)NC(=O)c1ccc(F)cc1`, the molecule was called inactive in test [1], in test [2] (setting [18]), in test [3] and in [4]. Further, the Potency entry in [8] and in test [5] was “inactive” throughout.

`CC(C)=CCOc1c2occc2cc2ccc(=O)oc12`: the result in test [1] and in [4] was inactive. Further, the AC50 in test [2] (setting [18]) is 25.1 µM (active). Also, in [7], the Potency result was “inactive”.

On to `Cc1cccc(C)c1NC(=O)CN1CCCC1=O`, for which the outcome in [1], in test [2] (setting [18]) and in [4] was inactive. Besides, the cell viability, % of control (lower = more cytotoxic) in test [10] turned out to be 116%. The Potency result in test [11] and in test [12] was “inactive” each time.

For `CC(=O)[C@]1(O)Cc2c(O)c3c(c(O)c2[C@@H](O[C@H]2C[C@H](N)[C@H](O)[C@H](C)O2)C1)C(=O)c1ccccc1C3=O`, the result in test [1] and in test [6] was inactive. Also, the AC50 in test [2] (setting [18]) was 12.6 µM (active).

`CNC(=O)c1cc(Oc2ccc(NC(=O)Nc3ccc(Cl)c(C(F)(F)F)c3)cc2)ccn1`: the molecule was classed as inactive in test [1], in test [16] and in [6]. In addition, the AC50 in test [2] (setting [18]) is 35.5 µM (active). Moreover, the Potency in test [9] is 14.8 µM (active); in test [17] it was 20.9 µM (active).

With `Cc1ccc(S(=O)(=O)N[C@@H](CCCCN)C(=O)CCl)cc1`, the molecule was called inactive in [1] and in [4]. The AC50 in [2] (setting [18]) is 28.2 µM (active). Further, the Potency entry in test [8] and in test [5] was “inactive” each time.

In the case of `Clc1ccc(CCC(Cn2ccnc2)Sc2c(Cl)cccc2Cl)cc1` (stereo unspecified), the molecule was classed as inactive in test [1] and in test [4]. Further, the AC50 in test [2] (setting [18]) is 22.4 µM (active). Further, the Potency result in test [8] and in test [5] was “inactive” throughout.

Regarding `CNC1(C)C2CCC(C2)C1(C)C` (stereo unspecified), the result in [1], in test [16] and in test [6] was inactive. Moreover, in test [2] (setting [18]), the AC50 is 35.5 µM (active).

With `NN=C(N)N`, the molecule was called inactive in test [1], in test [2] (setting [18]), in test [3] and in [4]. For the same molecule, the Potency entry in test [8] and in test [5] was “inactive” throughout.

As to `N#CC(C#N)=Cc1ccc(O)c(O)c1`, the outcome in test [1], in test [2] (setting [18]), in [3] and in test [4] was inactive. The Potency result in [8] and in test [5] was “inactive” throughout.

With `CC(=O)Oc1ccccc1C(=O)Nc1ncc([N+](=O)[O-])s1`, the molecule was classed as inactive in [1], in test [2] (setting [18]) and in test [6].

With `C#C[C@]1(O)CC[C@H]2[C@@H]3CCC4=Cc5oncc5C[C@]4(C)[C@H]3CC[C@@]21C`, the outcome in test [1] and in test [16] was inactive. Moreover, the AC50 in test [2] (setting [18]) is 6.31 µM (active); in test [6], 25.1 µM (active).

On to `CCN(CCO)CCCC(C)Nc1ccnc2cc(Cl)ccc12` (stereo unspecified), for which the result in [1] was inactive. Moreover, the AC50 in test [2] (setting [18]) was 1.41 µM (active); in test [6] it was 1.26 µM (active). For the same molecule, the Potency entry in test [9] and in [17] was “inactive” throughout.

Take `Oc1ccc(C2CNCCc3c2cc(O)c(O)c3Cl)cc1` (stereo unspecified): the result in test [1], in test [2] (setting [18]), in test [16] and in [6] was inactive.
